Here are results for 54 compounds from PubChem BioAssay AID1851 (National Center for Advancing Translational Sciences (NCATS), 2009).

Molecules are shown by their SMILES. Among all 16,000 compounds or so, about 5,700 (36%) were called active. Inconclusive results (about 24%) are left out. Some of the results follow. A number with no mark means an inactive call. Calls come from the whole dose curve; as a rule, active = well fitted curve in the direction sought with a large enough effect; inconclusive = small, poorly fitted or top-dose-only effect, or effect the other way; inactive = no such curve, though single readings can be large or run the other way.
% is set by controls: 0 for no effect and ±100 for the full control effect.

Cytochrome P450 1A2 (Homo sapiens), sequence (P05177 whole entry, looked up): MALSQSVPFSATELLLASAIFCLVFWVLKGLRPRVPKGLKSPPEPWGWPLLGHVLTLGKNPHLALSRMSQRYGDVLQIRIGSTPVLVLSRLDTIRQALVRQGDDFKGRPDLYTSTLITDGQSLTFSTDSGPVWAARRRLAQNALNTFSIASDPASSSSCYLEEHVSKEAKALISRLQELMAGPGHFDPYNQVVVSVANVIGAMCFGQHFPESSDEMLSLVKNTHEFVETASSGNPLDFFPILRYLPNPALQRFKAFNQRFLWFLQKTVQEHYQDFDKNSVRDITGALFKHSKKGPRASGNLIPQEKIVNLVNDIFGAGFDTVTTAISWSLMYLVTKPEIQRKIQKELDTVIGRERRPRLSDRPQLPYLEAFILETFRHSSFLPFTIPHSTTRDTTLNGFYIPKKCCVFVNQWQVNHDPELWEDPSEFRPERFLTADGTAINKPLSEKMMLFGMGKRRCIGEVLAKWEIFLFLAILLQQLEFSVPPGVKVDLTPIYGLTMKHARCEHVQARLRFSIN

This test addresses Cytochrome P450 1A2 (Homo sapiens) (UniProt P05177). As to the kind of experiment: Cytochrome panel assay with activity outcomes. The following applies: recombinant CYP, pro-luciferin dealkylation, luminescence, p450-cyp1a2; series mostly up to 57.1 µM; activity, negative = inhibition: at the top concentration.
Take `CSc1c(-c2ccccc2)nc2ccccc2c1C(=O)O`: the “activity, negative = inhibition” value is 10.1%.

On to `CC(C)CCNC(=S)NC1CCCC1`, for which the AC50 is 14.1 µM (active). For the compound `CC(=O)C[C@H](O)[C@@H](NC(=O)OC(C)(C)C)C(C)C`, the activity, negative = inhibition was 0.505% [at 11.4 µM]. With `N#Cc1cccc(NC(=O)N2CCC3(CC2)CCN(C(=O)c2csnn2)CC3)c1`, the “activity, negative = inhibition” value is -15.9%.

As to `Cc1ccc(SCCNC(=S)Nc2ccc(C)c(C)c2)cc1`, the AC50 is 11.2 µM (active). As to `O=C(Nc1ccccc1)N1CCCC2(CCN(C(=O)c3cnccn3)CC2)C1`, the “activity, negative = inhibition” value is 3.93%.

For `Cc1cc(NC(=O)CN2C(=O)NC(C)(c3ccc(OC(F)F)cc3)C2=O)no1` (centres undefined), the “activity, negative = inhibition” value was -13.6%. For the compound `CC(C)NC(=O)N1CCC2(CC1)CCN(S(C)(=O)=O)CC2`, the “activity, negative = inhibition” value was -8.96%. Consider `Cc1cccc(Oc2coc3cc(OC(=O)c4cc5ccccc5oc4=O)ccc3c2=O)c1`, for which the “activity, negative = inhibition” value was -15.8%. For the compound `O=C(CN1C(=O)c2ccccc2C1=O)NCC(=O)OCC(=O)c1ccc(Br)cc1`, the “activity, negative = inhibition” value was -21.1%. Take `COc1ncc2nc(-c3cc(F)cc(F)c3)c(=O)n(C3CC3)c2n1`: the AC50 is 1.58 µM (active).

Consider `CCNc1ncc2nc(C)c(=O)n(Cc3ccc(F)cc3)c2n1`, for which the AC50 was 1.58 µM (active).

On to `CCC(=O)Nc1ccc(NC(=O)CSc2nnnn2-c2cccnc2)cc1C`, for which the “activity, negative = inhibition” value was -9.78%.

For the compound `COc1ccc(O[C@H]2C=C[C@@H](c3ccccc3)O[C@@H]2CO/N=C(\C)CCN2CCCCc3nc(C)c(C)cc32)cc1`, the “activity, negative = inhibition” value was 0.173% [at 11.4 µM]. Take `CO[C@@H]1COC(=O)C/C=C\[C@H](C)COC(=O)[C@H](C)NC(=O)C/C=C\[C@H]1C`: the activity, negative = inhibition was -3.56% [at 11.4 µM].

Consider `NC(N)=N/N=C(\c1ccc(Cl)cc1)C1CC1`, for which the AC50 was 0.794 µM (active).

Turning to `NC(=O)CC(c1ccccc1)c1ccco1` (centres undefined), the “activity, negative = inhibition” value is -5.54%. Take `O=C(c1ccco1)N1CCC2(CCCN(c3ccccc3)C2)CC1`: the AC50 entry is “inactive”. With `O=C(Nc1cccc2ccccc12)/C(=C/c1ccc([N+](=O)[O-])cc1)NC(=O)c1ccccc1`, the AC50 was 3.16 µM (active). With `O=C1C(Cl)=C(Sc2nnc3c4ccccc4c4ccccc4c3n2)C(=O)c2ccccc21`, the AC50 was 0.398 µM (active). For `CCOC(=O)c1c(C)nc2sc3c(=O)n(-c4ccc(C)cc4)cnc3c2c1-c1ccc(OC)cc1`, the “activity, negative = inhibition” value is 12.7%.

Turning to `O=C(O)[C@H]1C[C@H](C(=O)O)N1`, the “activity, negative = inhibition” value is -1.37%. Still for that read-out and setting: for `CCN(CC)c1ccc(NC(=O)c2cnn(CC)c2)cc1` the value was -3.68%. Turning to `COc1ccc(CNn2c(C)nc3ccccc3c2=O)cc1`, the AC50 was 12.6 µM (active). On to `Fc1ccc(CN(C2=NCCN2)c2c(Cl)cccc2Cl)cc1`, for which the “activity, negative = inhibition” value was 6.63%. As to `O=C(OC(C(=O)NC1CCCC1)c1ccncc1)C1=Cc2ccccc2OC1` (centres undefined), the AC50 was 11.2 µM (active).

For the compound `CN(C)C(=O)c1ccc(-c2ccc3ncnc(NCc4cccs4)c3c2)cc1`, the AC50 is 15.8 µM (active). As for `CS(=O)(=O)N1CCC2(CC1)CN(Cc1cc(C(F)(F)F)cc(C(F)(F)F)c1)C2`, the “activity, negative = inhibition” value was 1.68%. Consider `Clc1ccc([C@H](Cn2ccnc2)OCc2csc3c(Cl)cccc23)c(Cl)c1`, for which the concentration at half-maximal activity (AC50) was 6.31 µM (active). Take `COc1cc(-c2nnc(-c3ccc(N4CCOCC4)cc3)o2)cc(OC)c1OC`: the “activity, negative = inhibition” value is -18.7%. As for `c1cn(-c2ncnc3ccc(-c4ccoc4)cc23)cn1`, the concentration at half-maximal activity (AC50) is 1.26 µM (active). For `CCCCCc1nnc(NC(=O)C(=O)OCC)s1`, the AC50 result is “inactive”. On the same count and under the same terms, the figure for `Cn1c(Sc2ccc(-c3cccnc3)n2C)ccc1-c1cccnc1` is 0.398 µM (active); for `Cc1c(CC(C)(C)C(=O)O)n(Cc2ccc(Cl)cc2)c2ccc(F)cc12` it is 15.8 µM (active). The same measure, in the same setting: for `O=C(Nc1cccc(Cl)c1Cl)c1snnc1-c1ccccc1` the value was 1.26 µM (active). Turning to `CO[C@@H]1/C=C\O[C@@]2(C)Oc3c(C)c(O)c4c(c3C2=O)C(=N[C@H]2CC[C@H](O)O[C@@H]2C)C=C(NC(=O)/C(C)=C\C(=O)[C@@H]2C[C@@H]2[C@@H](O)[C@H](C)[C@@H](O)[C@H](C)[C@H](OC(C)=O)[C@@H]1C)C4=O`, the “activity, negative = inhibition” value is -9.54% [at 11.4 µM].

Take `COc1ccc(CNc2ncncc2-c2ccccc2CN(C)C)c(OC)c1`: the AC50 is 15.8 µM (active). For `COc1ccc(NC(=O)COc2ccc(CNCCCN3CCOCC3)cc2OC)cc1`, the “activity, negative = inhibition” value is -19.7%. The same measure, in the same setting: for `COc1ccc(CNC(=O)C(c2ccc(C)cc2)N(Cc2cccs2)C(=O)c2ccc3c(c2)OCCO3)cc1` (centres undefined) the value was -14.4%. For `O=C(Nc1cccc(NC(=O)c2ccccc2[N+](=O)[O-])n1)c1ccccc1[N+](=O)[O-]`, the AC50 is 8.91 µM (active). On to `C[C@@H]1CC[C@@H]2C(=O)N3[C@@H](CC[C@@H](C)[C@@H]3c3ccc(-c4ccco4)cc3)C(=O)N2[C@H]1c1ccc(-c2ccco2)cc1`, for which the activity, negative = inhibition was -4.34% [at 11.4 µM]. On to `Cc1nc(SCC(=O)Nc2c(C)nn(C)c2C)c2cnn(-c3ccccc3)c2n1`, for which the “activity, negative = inhibition” value was -21.6%. Consider `CCOC(=O)C1=NNC2(c3ccc(Cl)cc3)C(=O)N(c3cc(C)cc(C)c3)C(=O)C12` (centres undefined), for which the “activity, negative = inhibition” value was -0.857%.

Turning to `CC(C)c1nnc(NC(=O)c2sc3ccccc3c2Cl)s1`, the concentration at half-maximal activity (AC50) is 10 µM (active). On to `CSc1nncn1/N=C/c1ccc2c(c1)OCO2`, for which the AC50 is 4.47 µM (active). `O=C(Nc1nnc(C2CC2)s1)c1ccncc1`: the half-maximal activity concentration (AC50) is 12.6 µM (active). The same measure, in the same setting: for `CCC(=O)Nc1ccc(/C(C)=N\NS(=O)(=O)c2ccc(C)cc2)cc1` the value was 25.1 µM (active). As for `Cc1ccc(NC(=O)c2ccc(CSc3nnc(-c4ccncc4)n3C)cc2)cc1`, the “activity, negative = inhibition” value was 7.07%. For the compound `CN1CCN(CCCN)CC1`, the activity, negative = inhibition was -19.9% [at 11.4 µM]. With `CC[C@@H]1OC(=O)[C@H](C)[C@H](O[C@@H]2C[C@](C)(OC)[C@H](O)[C@H](C)O2)[C@H](C)[C@H](O[C@@H]2O[C@@H](C)C[C@@H](N(C)C)[C@@H]2O)[C@](C)(O)C[C@H](C)[C@@H]2N[C@H](COCCOC)O[C@H]([C@@H]2C)[C@]1(C)O`, the “activity, negative = inhibition” value was -13% [at 25.6 µM]. As for `O=C(Nc1ccc(Cl)c(Cl)c1)N1CCC(N2CCCCC2)CC1`, the “activity, negative = inhibition” value was -19.8%. Regarding `C[C@@]12CC(=O)[C@@H]3[C@@H](CCC4=CC(=O)CC[C@]43C)[C@@H]1CC=C2CC(=O)O`, the activity, negative = inhibition was -17% [at 11.4 µM]. As for `O=C(c1ccco1)N1CCC2(CC1)CCN(c1cccc(-c3ccccc3)c1)CC2`, the AC50 is 15.8 µM (active). As for `Cc1cc(Cc2c(C)c(C)c(Cc3cc(C)cc(C(C)(C)C)c3O)c(C)c2C)c(O)c(C(C)(C)C)c1`, the activity, negative = inhibition is 4.96% [at 2.29 µM].

As a reminder, the AC50 is the midpoint of the concentration-response curve, whichever way the signal moves.
